# Source: the supplement of paper PMC6522484
# ± gives the standard deviation of the averaged measurements.
# Columns and labels:
# DLD1 [1] = experiment: cell viability (CellTiter-Glo) relative to plate median (fraction of plate median); higher = more viable cells; conditions: 10 µM, treatment time 24 h
# Method in brief: (§1)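 In 384-well plates, colorectal cancer lines with stable lentiviral 7TFP or TCF4/Wnt firefly luciferase reporters were seeded and, 24 h later, given kinase inhibitor library compounds at a final 10 µM for 24 h. A Tecan F500 reader measured firefly luciferase on one plate and CellTiterGlo on a parallel plate. Reported figures are two-replicate means of well signals normalised to the plate median, computed additively in webcellHTS2 without log transformation.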
# HCT116 [2] = experiment: as above; conditions: 10 µM; treatment time 24 h; reporter: TCF4/Wnt
# Method in brief: as §1
# SW480 [3] = experiment: as above; conditions: 10 µM; treatment time 24 h; reporter: 7TFP
# Method in brief: as §1
# DLD1 [4] = experiment: TCF/Wnt firefly luciferase reporter signal relative to plate median (fraction of plate median); higher = higher Wnt reporter signal; conditions: 10 µM, treatment time 24 h
# Method in brief: as §1
# HCT116 [5] = experiment: as above; conditions: 10 µM; treatment time 24 h; reporter: TCF4/Wnt
# Method in brief: as §1
# SW480 [6] = experiment: as above; conditions: 10 µM; treatment time 24 h; reporter: 7TFP
# Method in brief: as §1
# DLD1 [7] = experiment: cell viability (CellTiter-Glo) relative to plate median (fraction of plate median); higher = more viable cells; conditions: 5 µM; treatment time 24 h; reporter: 7TFP
# Method in brief: (§2)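 Each entry is a luminescence signal normalised to the plate median, averaged over independent replicates. The replicate count was two, and the cells were colorectal cancer lines with stable lentiviral TCF/Wnt firefly luciferase reporters exposed to library compounds at a final 5 µM for 24 h. Firefly luciferase and CellTiterGlo were measured on parallel plates.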
# HCT116 [8] = experiment: as above; conditions: 5 µM; treatment time 24 h; reporter: TCF4/Wnt
# Method in brief: as §2
# SW480 [9] = experiment: as above; conditions: 5 µM; treatment time 24 h; reporter: 7TFP
# Method in brief: as §2
# DLD1 [10] = experiment: TCF/Wnt firefly luciferase reporter signal relative to plate median (fraction of plate median); higher = higher Wnt reporter signal; conditions: 5 µM; treatment time 24 h; reporter: 7TFP
# Method in brief: as §2
# SW480 [11] = experiment: as above; conditions: 5 µM; treatment time 24 h; reporter: 7TFP
# Method in brief: as §2
Structure (SMILES),cell viability (DLD1 [1]; reporter: 7TFP),cell viability (DLD1 [1]; reporter: TCF4/Wnt),cell viability (HCT116 [2]),cell viability (SW480 [3]),TCF/Wnt firefly luciferase reporter signal (DLD1 [4]; reporter: 7TFP),TCF/Wnt firefly luciferase reporter signal (DLD1 [4]; reporter: TCF4/Wnt),TCF/Wnt firefly luciferase reporter signal (HCT116 [5]),TCF/Wnt firefly luciferase reporter signal (SW480 [6]),cell viability (DLD1 [7]),cell viability (HCT116 [8]),cell viability (SW480 [9]),TCF/Wnt firefly luciferase reporter signal (DLD1 [10]),TCF/Wnt firefly luciferase reporter signal (SW480 [11])
CCc1cccc(CC)c1NC(=O)N1Cc2[nH]nc(NC(=O)c3ccc(N4CCN(C)CC4)cc3)c2C1,1.05 ± 0.2,1.055 ± 0.0071,0.954 ± 0.093,1.1 ± 0.078,1.26 ± 0.014,1.09 ± 0.057,0.996 ± 0.19,0.794 ± 0.039,,,,,
CCC(=O)N1CCN(c2ccc(-n3c(=O)ccc4cnc5ccc(-c6cnc7ccccc7c6)cc5c43)cc2C(F)(F)F)CC1 [Torin 1],0.914 ± 0.16,0.97 ± 0.013,0.827 ± 0.045,1.17 ± 0.11,0.252 ± 0.044,0.311 ± 0.049,0.44 ± 0.096,0.66 ± 0.14,,,,,
CNC(=O)c1cc(Oc2ccc(NC(=O)Nc3ccc(Cl)c(C(F)(F)F)c3)cc2)ccn1 [Sorafenib (Nexavar)],1.11 ± 0.028,1.04 ± 0.098,1.135 ± 0.0071,1.04 ± 0.021,0.959 ± 0.2,0.883 ± 0.081,1.06 ± 0.078,1.19 ± 0.057,,,,,
CNC(=O)c1cc(Oc2ccc(NC(=O)Nc3ccc(Cl)c(C(F)(F)F)c3)c(F)c2)ccn1 [Regorafenib (BAY 73-4506)],1.04 ± 0.021,0.985 ± 0.092,1 ± 0.024,1.13 ± 0.014,0.816 ± 0.21,0.7185 ± 0.005,0.742 ± 0.34,1.03 ± 0.31,,,,,
Cc1ccc(NC(=O)c2ccc(CN3CCN(C)CC3)cc2)cc1Nc1nc(-c2cccnc2)cs1 [Masitinib (AB1010)],0.896 ± 0.073,1 ± 0.037,0.969 ± 0.037,0.993 ± 0.053,0.821 ± 0.019,1.25 ± 0.078,0.632 ± 0.1,1.01 ± 0.071,,,,,
O=C1NC(=O)/C(=C/c2ccc3nccc(-c4ccncc4)c3c2)S1,0.973 ± 0.038,1.07 ± 0.071,0.597 ± 0.061,1.02 ± 0.13,0.312 ± 0.018,0.564 ± 0.29,0.417 ± 0.25,0.572 ± 0.07,,,,,
FC(F)(F)c1ccc(/C=C/c2nc(COc3ccc(CCCCn4ccnn4)cc3)co2)cc1 [Mubritinib (TAK 165)],0.979 ± 0.03,0.946 ± 0.09,0.771 ± 0.032,0.911 ± 0.1,1 ± 0.094,0.984 ± 0.023,0.639 ± 0.23,0.816 ± 0.49,,,,,
CC(C)c1cnn2c(NCc3ccccc3)cc(NCCCCCCN)nc12,1 ± 0.067,0.969 ± 0.073,1 ± 0.055,0.921 ± 0.041,1.27 ± 0.11,1.52 ± 0.028,0.988 ± 0.14,1.2 ± 0.17,,,,,
O=C1NC(=O)/C(=C/c2ccc3c(c2)OC(F)(F)O3)S1,1.285 ± 0.0071,1.09 ± 0.021,1.15 ± 0.13,0.882 ± 0.034,0.944 ± 0.35,1.06 ± 0.24,1.18 ± 0.22,1.03 ± 0.21,,,,,
Cc1cnc(Nc2ccc(N3CCN(C)CC3)cc2)nc1Nc1cccc(S(=O)(=O)NC(C)(C)C)c1,0.833 ± 0.04,0.912 ± 0.18,0.514 ± 0.17,0.702 ± 0.18,1.37 ± 0.2,2.17 ± 0.035,2.98 ± 0.97,0.613 ± 0.3,,,,,
C[S+]([O-])c1ccc(-c2nc(-c3ccc(F)cc3)c(-c3ccncc3)[nH]2)cc1 (stereo not drawn),0.99 ± 0.099,1.02 ± 0.028,1.11 ± 0.035,0.913 ± 0.0099,0.82 ± 0.16,0.884 ± 0.22,1.26 ± 0.38,0.935 ± 0.064,,,,,
COc1ccc2c(OCc3nnc4ccc(-c5ccccc5)nn34)ccnc2c1,1.17 ± 0.05,1.06 ± 0.093,1.11 ± 0.05,0.909 ± 0.028,1.29 ± 0.028,1.27 ± 0.028,1.26 ± 0.035,1.16 ± 0.15,,,,,
COc1ccc(-c2ccc3ncc4c(c3c2)n(-c2ccc(N3CCNCC3)c(C(F)(F)F)c2)c(=O)n4C)cn1,0.0998 ± 0.065,0.116 ± 0.084,0.0311 ± 0.011,0.273 ± 0.18,0.0479 ± 0.0086,0.0791 ± 0.014,0.0387 ± 0.017,0.148 ± 0.14,,,,,
CC1(C)CNc2cc(NC(=O)c3cccnc3NCc3ccncc3)ccc21 [Motesanib Diphosphate],1.015 ± 0.0071,0.978 ± 0.074,1.08 ± 0.021,0.8805 ± 0.0021,1.14 ± 0.12,0.952 ± 0.17,1.19 ± 0.19,0.971 ± 0.11,,,,,
COc1cc(CCc2cc(NC(=O)c3ccc(N4CC(C)NC(C)C4)cc3)n[nH]2)cc(OC)c1 (stereo not drawn),0.967 ± 0.1,0.951 ± 0.04,1.04 ± 0.058,1.07 ± 0.05,0.794 ± 0.042,0.718 ± 0.011,0.502 ± 0.34,0.93 ± 0.099,,,,,
COc1ncc(-c2ccc3nccc(-c4ccnnc4)c3c2)cc1NS(=O)(=O)c1ccc(F)cc1F,0.84 ± 0.018,0.944 ± 0.073,0.295 ± 0.026,1.09 ± 0.042,0.255 ± 0.054,0.238 ± 0.067,0.132 ± 0.021,0.558 ± 0.0092,,,,,
C[C@@H]1CC[C@H]2[C@](C)(CO)[C@@H](O)CC[C@]2(C)[C@@]12CC[C@@](CO)(CCO)O2,,,,,,,,,0.994 ± 0.052,1.02 ± 0.049,0.9945 ± 0.0078,1.01 ± 0.043,1.02 ± 0.014
